Assay [1] in a line: NCI Yeast Anticancer Drug Screen. Data for the rad50 strain (AID 155).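 Also: 0% = growth of vehicle-only cultures of the same strain.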 The settings on record: S. cerevisiae rad50 strain growth inhibition, hits give high values. The procedure, abridged: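 Inhibition values express reduced yeast growth in compound-treated cultures relative to vehicle-treated controls.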
Assay [2] can be described thus: NCI Yeast Anticancer Drug Screen. Data for the mec2-1 strain (AID 157). The following applies: S. cerevisiae mec2-1 strain, hits give high values. The essentials: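 Yeast mec2-1 mutant treated with compound. Readout: growth inhibition vs vehicle controls.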
Assay [3] in a line: NCI Yeast Anticancer Drug Screen. Data for the sgs1 mgt1 strain (AID 161).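 Also: 0% = growth of cultures given vehicle only.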 The settings on record: S. cerevisiae sgs1 mgt1 strain, hits give high values. The procedure, abridged: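 Mutant yeast exposed to compound; growth scored against vehicle-only wells.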
Assay [4] in a line: NCI Yeast Anticancer Drug Screen. Data for the cln2 rad14 strain (AID 165).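 Also: 0% = growth equal to vehicle treated cultures.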 The settings on record: S. cerevisiae cln2 rad14 strain, hits give high values. The procedure, abridged:
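cln2 rad14 yeast strain; compound exposure; growth inhibition read vs vehicle controls.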

The nature of assay [5]: NCI Yeast Anticancer Drug Screen. Data for the bub3 strain (AID 167). The following applies: S. cerevisiae bub3 mutant strain, hits give high values. The essentials: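 Steps: expose the mutant yeast strain to compound; grow alongside vehicle-treated cultures; measure growth; express inhibition against the vehicle cultures.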
A short description of assay [6]: NCI Yeast Anticancer Drug Screen. Data for the mlh1 rad18 strain (AID 175). The settings on record: S. cerevisiae mlh1 rad18 strain growth inhibition, hits give high values. The procedure, abridged: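 Yeast w/ defined DNA-repair lesions; compound exposure; growth vs vehicle controls → % inhibition.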
Setting [7] is: at 5.0 µM (retest, dose inferred, filed as 0.5).
Where [8] appears, read: at 50.0 µM (retest, dose inferred, filed as 5.0).

Compounds without any hit were thinned out: in the full panel of roughly 79,000, 15% have a hit. Unmarked numbers belong to inactive results. Active and inactive are the calls of the source. Rule as the data show it: active = growth inhibition above about 70%; inactive = the rest.

Regarding `C1=CC2OC2CCCCCCCC1` (mixture of isomers), the growth inhibition in assay [1] (setting [7]) was 7%; in assay [1] (setting [8]) it was 75% (active); in assay [1] (at 50.0 µM), 83.2% (active); in assay [2] (setting [7]), 0%; in assay [2] (setting [8]), 80% (active); in assay [2] (at 50.0 µM), 62.5%. Besides, the growth inhibition in assay [3] (setting [7]) was 2%; in assay [3] (setting [8]) it was 78% (active); in assay [3] (at 50.0 µM) it was 84.8% (active); in assay [4] (setting [7]), -2%; in assay [4] (setting [8]), 59%; in assay [4] (at 50.0 µM), 31.6%. In addition, the growth inhibition in assay [5] (setting [7]) was -5%; in assay [5] (setting [8]), 73% (active); in assay [5] (at 50.0 µM), 50.7%; in assay [6] (setting [7]), 1%; in assay [6] (setting [8]) it was 90% (active); in assay [6] (at 50.0 µM), 70.9% (active).
`Clc1ccc(N2CCN(CCCN3CCN(c4ccc(Cl)cc4)CC3)CC2)cc1`: the growth inhibition in assay [1] (setting [7]) was -2%; in assay [1] (setting [8]), 29%; in assay [1] (at 50.0 µM), 67.9%; in assay [2] (setting [7]) it was -6%; in assay [2] (setting [8]), 35%; in assay [2] (at 50.0 µM), 18.5%. Besides, the growth inhibition in assay [3] (setting [7]) was -14%; in assay [3] (setting [8]), 74% (active); in assay [3] (at 50.0 µM), 81.2% (active); in assay [4] (setting [7]) it was -3%; in assay [4] (setting [8]), 30%; in assay [4] (at 50.0 µM), 6.25%. Further, the growth inhibition in assay [5] (setting [7]) is -3%; in assay [5] (setting [8]) it was 24%; in assay [5] (at 50.0 µM), 24.9%; in assay [6] (setting [7]), 4%; in assay [6] (setting [8]), 42%; in assay [6] (at 50.0 µM) it was 31.8%.
Consider `C=C1CC[C@@H]2C(C)(C)C(O)CCC2(C)C1COc1ccc2ccc(=O)oc2c1` (stereo not given in full), for which the growth inhibition in assay [1] (setting [7]) was -10%; in assay [1] (setting [8]), 94% (active); in assay [1] (at 50.0 µM), 85.5% (active); in assay [2] (setting [7]), -4%; in assay [2] (setting [8]), 97% (active); in assay [2] (at 50.0 µM) it was 89.3% (active). For the same compound, the growth inhibition in assay [3] (setting [7]) is -1%; in assay [3] (setting [8]), 92% (active); in assay [3] (at 50.0 µM), 86.7% (active); in assay [4] (setting [7]) it was -5%; in assay [4] (setting [8]), 94% (active); in assay [4] (at 50.0 µM), 85.8% (active). The growth inhibition was -40% in assay [5] (setting [7]); 94% (active) in assay [5] (setting [8]); 86.5% (active) in assay [5] (at 50.0 µM); -38% in assay [6] (setting [7]); 93% (active) in assay [6] (setting [8]); 82.8% (active) in assay [6] (at 50.0 µM).
In the case of `N#Cc1c(-c2ccc(Cl)c(Cl)c2)c(-c2ccc(Cl)c(Cl)c2)nn(CC(=O)O)c1=O`, the growth inhibition in assay [1] (setting [7]) was -2%; in assay [1] (setting [8]), 98% (active); in assay [1] (at 50.0 µM), 38.1%; in assay [2] (setting [7]) it was -2%; in assay [2] (setting [8]), 100% (active); in assay [2] (at 50.0 µM) it was 46.6%. Also, the growth inhibition in assay [3] (setting [7]) is 2%; in assay [3] (setting [8]), 98% (active); in assay [3] (at 50.0 µM), 50.7%; in assay [4] (setting [7]) it was -3%; in assay [4] (setting [8]) it was 99% (active); in assay [4] (at 50.0 µM), 14.3%. In addition, the growth inhibition is -3% in assay [5] (setting [7]); 99% (active) in assay [5] (setting [8]); 34.2% in assay [5] (at 50.0 µM); 0% in assay [6] (setting [7]); 99% (active) in assay [6] (setting [8]); 69.1% in assay [6] (at 50.0 µM).
Take `COc1cc(OC)c(C/C=C/c2ccccc2)cc1O`: the growth inhibition in assay [1] (setting [7]) is 27%; in assay [1] (setting [8]), 73% (active); in assay [1] (at 50.0 µM), 10.2%; in assay [2] (setting [7]), 21%; in assay [2] (setting [8]) it was 71% (active); in assay [2] (at 50.0 µM), -15.6%. For the same compound, the growth inhibition in assay [3] (setting [7]) was 20%; in assay [3] (setting [8]) it was 75% (active); in assay [3] (at 50.0 µM), 16.3%; in assay [4] (setting [7]) it was 16%; in assay [4] (setting [8]), 49%; in assay [4] (at 50.0 µM), 19.6%. In addition, the growth inhibition in assay [5] (setting [7]) is 29%; in assay [5] (setting [8]) it was 86% (active); in assay [5] (at 50.0 µM), -27.8%; in assay [6] (setting [7]) it was 30%; in assay [6] (setting [8]), 93% (active); in assay [6] (at 50.0 µM), 89.3% (active).
As to `C1=NN(c2ccccc2)C2c3ccccc3CCCC12` (stereo not given), the growth inhibition in assay [1] (setting [7]) is 8%; in assay [1] (setting [8]) it was 98% (active); in assay [1] (at 50.0 µM), 99.2% (active); in assay [2] (setting [7]), 18%; in assay [2] (setting [8]), 99% (active); in assay [2] (at 50.0 µM) it was 98.7% (active). The growth inhibition in assay [3] (setting [7]) is 8%; in assay [3] (setting [8]) it was 99% (active); in assay [3] (at 50.0 µM), 99% (active); in assay [4] (setting [7]), -4%; in assay [4] (setting [8]) it was 98% (active); in assay [4] (at 50.0 µM), 98.8% (active). The growth inhibition was 5% in assay [5] (setting [7]); 99% (active) in assay [5] (setting [8]); 99.1% (active) in assay [5] (at 50.0 µM); -2% in assay [6] (setting [7]); 99% (active) in assay [6] (setting [8]); 98.7% (active) in assay [6] (at 50.0 µM).
On to `COc1ccc(/C=N/NS(=O)(=O)c2ccccc2)cc1`, for which the growth inhibition in assay [1] (setting [7]) is 0%; in assay [1] (setting [8]), -2%; in assay [1] (at 50.0 µM), 99.1% (active); in assay [2] (setting [7]), -2%; in assay [2] (setting [8]), 4%; in assay [2] (at 50.0 µM) it was 99.3% (active). For the same compound, the growth inhibition in assay [3] (setting [7]) was 0%; in assay [3] (setting [8]), 3%; in assay [3] (at 50.0 µM), 99% (active); in assay [4] (setting [7]) it was -10%; in assay [4] (setting [8]), -7%; in assay [4] (at 50.0 µM) it was 98% (active). In addition, the growth inhibition in assay [5] (setting [7]) is 2%; in assay [5] (setting [8]) it was 11%; in assay [5] (at 50.0 µM), 99.2% (active); in assay [6] (setting [7]), -2%; in assay [6] (setting [8]) it was 7%; in assay [6] (at 50.0 µM), 99% (active).
Regarding `CN(C)c1ccc(-c2c(C#N)c(-c3ccccc3)n(NS(=O)(=O)c3ccccc3)c(=O)c2C#N)cc1`, the growth inhibition is 19% in assay [1] (setting [7]); 36% in assay [1] (setting [8]); 71% (active) in assay [1] (at 50.0 µM); 23% in assay [2] (setting [7]); 32% in assay [2] (setting [8]); 75.5% (active) in assay [2] (at 50.0 µM). For the same compound, the growth inhibition in assay [3] (setting [7]) is 34%; in assay [3] (setting [8]) it was 50%; in assay [3] (at 50.0 µM), 75.2% (active); in assay [4] (setting [7]) it was 44%; in assay [4] (setting [8]), 53%; in assay [4] (at 50.0 µM) it was 80.8% (active). Further, the growth inhibition in assay [5] (setting [7]) was 54%; in assay [5] (setting [8]) it was 51%; in assay [5] (at 50.0 µM), 76.2% (active); in assay [6] (setting [7]), 17%; in assay [6] (setting [8]) it was 31%; in assay [6] (at 50.0 µM), 72.2% (active).
As to `O=c1ccc([N+](=O)[O-])c[nH]1.[Ag]`, the growth inhibition in assay [1] (setting [7]) is 98% (active); in assay [1] (setting [8]) it was 98% (active); in assay [1] (at 50.0 µM), 99.5% (active); in assay [2] (setting [7]), 99% (active); in assay [2] (setting [8]), 99% (active); in assay [2] (at 50.0 µM), 99.3% (active). The growth inhibition in assay [3] (setting [7]) was 99% (active); in assay [3] (setting [8]), 98% (active); in assay [3] (at 50.0 µM), 99.1% (active); in assay [4] (setting [7]) it was 98% (active); in assay [4] (setting [8]), 100% (active); in assay [4] (at 50.0 µM), 98.2% (active). The growth inhibition is 98% (active) in assay [5] (setting [7]); 98% (active) in assay [5] (setting [8]); 98.3% (active) in assay [5] (at 50.0 µM); 98% (active) in assay [6] (setting [7]); 97% (active) in assay [6] (setting [8]); 99% (active) in assay [6] (at 50.0 µM).
For `COc1ccc2c(c1)Cc1cc(NC(=O)N(CCCl)N=O)ccc1-2`, the growth inhibition was -2% in assay [1] (setting [7]); 85% (active) in assay [1] (setting [8]); 90.2% (active) in assay [1] (at 50.0 µM); 2% in assay [2] (setting [7]); 88% (active) in assay [2] (setting [8]); 55.9% in assay [2] (at 50.0 µM). For the same compound, the growth inhibition in assay [3] (setting [7]) was 3%; in assay [3] (setting [8]), 77% (active); in assay [3] (at 50.0 µM) it was 89.2% (active); in assay [4] (setting [7]), -5%; in assay [4] (setting [8]), 49%; in assay [4] (at 50.0 µM), -0.85%. In addition, the growth inhibition in assay [5] (setting [7]) is -11%; in assay [5] (setting [8]), 41%; in assay [5] (at 50.0 µM) it was 22.9%; in assay [6] (setting [7]), 28%; in assay [6] (setting [8]), 94% (active); in assay [6] (at 50.0 µM), 95.6% (active).

Source of the values: PubChem BioAssay (NCI).
